Reference: PubChem BioAssay (NCATS)
Values without a mark were called inactive. Results filed as inconclusive are left out. Activity calls are given as the source filed them. Unless noted, calls come from the whole dose curve; as a rule, active = well fitted curve in either direction with a large enough effect (not every such curve was filed as active); inconclusive = small, poorly fitted or top-dose-only effect, or another doubt; inactive = flat fitted curve, though single readings scatter.

How the values were obtained:
[1] = molecular target: Lysosomal acid glucosylceramidase (Homo sapiens) (UniProt P04062); experiment: Glucocerebrosidase-p2 (AID 348; in the data active = potency below about 10 µM; note: potency is the fitted concentration of half-maximal effect); settings: purified GBA, blue fluorogenic substrate, 40 min
Chain of Lysosomal acid glucosylceramidase (Homo sapiens) (P04062 whole entry, looked up): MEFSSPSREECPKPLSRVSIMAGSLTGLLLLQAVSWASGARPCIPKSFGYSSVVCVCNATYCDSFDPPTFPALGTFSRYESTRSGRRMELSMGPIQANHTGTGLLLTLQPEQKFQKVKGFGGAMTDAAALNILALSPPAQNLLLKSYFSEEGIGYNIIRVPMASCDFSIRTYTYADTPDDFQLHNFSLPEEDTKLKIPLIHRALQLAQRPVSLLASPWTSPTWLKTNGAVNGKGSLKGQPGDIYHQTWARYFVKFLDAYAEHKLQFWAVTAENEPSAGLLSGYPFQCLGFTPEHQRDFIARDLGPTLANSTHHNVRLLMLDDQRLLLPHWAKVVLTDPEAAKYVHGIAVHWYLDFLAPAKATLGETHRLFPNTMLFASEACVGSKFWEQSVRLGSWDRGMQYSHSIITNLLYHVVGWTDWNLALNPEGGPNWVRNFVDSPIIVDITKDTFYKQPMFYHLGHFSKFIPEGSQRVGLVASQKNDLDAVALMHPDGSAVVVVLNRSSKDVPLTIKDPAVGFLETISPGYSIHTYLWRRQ
Outline: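 Compounds titrated from 0.6 nM upwards against 0.2 nM enzyme in pH 5.9 citric acid/KH2PO4, taurocholate, tween-20; blue fluorogenic substrate 80 uM, 40 min room temperature, stopped and read Ex 365/Em 440 for AC50.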

[2] = AP1 Signaling Pathway (AID 357); settings: ME-180 AP-1-bla reporter, EGF-induced, beta-lactamase ratio, 5 h; at 7.69 µM (top of the series) unless noted;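 note: ME-180 reporter cells stimulated with EGF at its EC50 level; % is set by controls: 0 for no effect and ±100 for the full control effect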
Outline: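 AP-1-bla ME-180 cells, Opti-MEM + 0.5% dialyzed FBS, plated overnight 37 °C. Cpd titration + EC50 EGF, 5 h 37 °C. CCF4 2.5 h RT; ex 405, em 460/530 ratio → %activity, AC50.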

[3] = molecular target: Cytochrome P450 1A2 (Homo sapiens) (UniProt P05177); experiment: p450-cyp1a2 (AID 410; calls by dose curve; note: potency is the fitted concentration of half-maximal effect;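 for activity change, negative = inhibition: -100% = full effect of reference inhibitor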); settings: recombinant CYP1A2, luciferin-ME demethylation, luminescence; series mostly up to 57 µM
Chain of Cytochrome P450 1A2 (Homo sapiens) (P05177 whole entry, looked up): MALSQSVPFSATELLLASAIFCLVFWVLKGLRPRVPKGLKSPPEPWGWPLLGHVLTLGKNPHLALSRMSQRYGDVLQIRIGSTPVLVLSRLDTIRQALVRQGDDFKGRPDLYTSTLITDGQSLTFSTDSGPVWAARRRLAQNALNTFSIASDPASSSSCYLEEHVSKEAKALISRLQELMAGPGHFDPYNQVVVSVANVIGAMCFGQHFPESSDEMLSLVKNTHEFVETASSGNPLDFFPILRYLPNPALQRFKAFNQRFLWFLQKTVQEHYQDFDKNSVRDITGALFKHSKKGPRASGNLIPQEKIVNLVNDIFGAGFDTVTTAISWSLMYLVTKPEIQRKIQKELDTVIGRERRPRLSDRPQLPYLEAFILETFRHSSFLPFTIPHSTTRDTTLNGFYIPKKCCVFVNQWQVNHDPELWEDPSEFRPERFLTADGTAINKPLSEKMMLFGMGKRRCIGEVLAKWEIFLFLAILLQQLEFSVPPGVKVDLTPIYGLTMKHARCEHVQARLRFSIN
Outline: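 Inhibition was calculated relative to 57 uM furafylline (full inhibition). The reaction used human CYP1A2 at 20nM with Luciferin-ME at its Km, 100uM, driven by an NADPH-regenerating system for 60 min at room temperature.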

[4] = NFAT Signaling Pathway (AID 444); settings: Jurkat NFAT-bla M1, carbachol, beta-lactamase ratio, 5 h; at 7.69 µM (top of the series) unless noted;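 note: carbachol stimulus at about its EC50 of 1 µM final; % is set by controls: 0 for no effect and ±100 for the full control effect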
Outline: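 Read-out: CCF4 FRET ratio (460 nm/530 nm) after 1 h RT dye loading, used for %activity and AC50 from titration series. Cells: Jurkat NFAT-β-lactamase/M1 line, treated with compound plus 1 uM carbachol for 5 h, 37 °C.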

[5] = Stat Signaling Pathway (AID 446); settings: ME-180 SIE beta-lactamase reporter, IL-6 stimulated, 5 h; at 7.69 µM (top of the series) unless noted;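 note: ME-180 cervical cancer cells given 40 pM IL-6 alongside compound; SIE-controlled beta-lactamase reporter measured as 460/530 nm FRET emission ratio; % is set by controls: 0 for no effect and ±100 for the full control effect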
Outline: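 Reporter line: ME-180 cervical carcinoma, SIE-beta-lactamase. Treatment: compound with 40 pM IL-6, 5 hrs, 37 C, in low-serum OPTI-MEM with 10 mM HEPES pH 7.3. Detection: 460/530 nm fluorescence.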

[6] = molecular target: Glucocorticoid receptor (Homo sapiens) (UniProt P04150); experiment: GR-GFP Redistribution (AID 450;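 active = compounds whose dose series gives a full or clear partial fitted curve of increased nuclear translocation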; note: potency is the fitted concentration of half-maximal effect); settings: U2OS GR-GFP nuclear translocation, laser cytometry, 2 h
Chain of Glucocorticoid receptor (Homo sapiens) (P04150 whole entry, looked up, the tested form may be a part): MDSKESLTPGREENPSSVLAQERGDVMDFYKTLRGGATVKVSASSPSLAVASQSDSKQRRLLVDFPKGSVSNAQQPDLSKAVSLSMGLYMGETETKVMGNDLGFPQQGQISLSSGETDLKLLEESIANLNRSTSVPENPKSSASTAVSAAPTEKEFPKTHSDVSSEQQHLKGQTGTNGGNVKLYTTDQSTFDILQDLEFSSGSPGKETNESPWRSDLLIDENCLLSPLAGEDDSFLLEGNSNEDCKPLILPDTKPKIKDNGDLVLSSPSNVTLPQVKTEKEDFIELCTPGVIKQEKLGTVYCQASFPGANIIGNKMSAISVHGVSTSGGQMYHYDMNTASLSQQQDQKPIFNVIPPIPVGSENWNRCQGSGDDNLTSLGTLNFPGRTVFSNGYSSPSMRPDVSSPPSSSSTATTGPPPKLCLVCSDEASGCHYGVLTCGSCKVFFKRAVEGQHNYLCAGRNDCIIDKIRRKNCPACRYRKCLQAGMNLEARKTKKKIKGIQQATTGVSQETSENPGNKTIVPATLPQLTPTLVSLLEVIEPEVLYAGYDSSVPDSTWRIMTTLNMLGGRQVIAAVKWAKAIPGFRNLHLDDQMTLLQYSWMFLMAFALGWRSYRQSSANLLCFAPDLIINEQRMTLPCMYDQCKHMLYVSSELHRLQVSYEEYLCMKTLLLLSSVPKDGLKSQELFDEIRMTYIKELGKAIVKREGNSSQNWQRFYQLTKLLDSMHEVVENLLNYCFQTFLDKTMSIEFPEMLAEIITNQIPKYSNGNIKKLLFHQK

[7] = molecular target: Glucocorticoid receptor (Homo sapiens) (UniProt P04150); experiment: GR-EFC Redistribution (AID 451; calls by dose curve; note: potency is the fitted concentration of half-maximal effect); settings: CHO-K1 GR-EFC translocation, beta-gal luminescence, 2 h
Outline: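 Translocation of GR-ED fusion to nuclear EA restores b-gal, read by luminescence after 1 h room-temperature detection. Engineered CHO-K1 biosensor cells, 1,000/well, exposed 2 h at 37 C to titrations up to 46 uM final.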

[8] = molecular target: Mitogen-activated protein kinase 10 (Mus musculus) (UniProt Q61831); experiment: JNK3 AlphaScreen Assay (AID 530); settings: JNK3 lysate, c-Jun phosphorylation; series mostly up to 57.1 µM;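 note: kinase came from lysate of stimulated human HepG2 cells; signal reports phosphorylation of biotinylated GST-cJun 1-79 at Ser73 with 10 µM ATP; % is set by controls: 0 for no effect and ±100 for the full control effect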
Outline: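 Room-temperature AlphaScreen kinase assay; pre-activated HepG2 lysate as JNK3 source, biotin-GST-cJun(1-79) substrate, 10 uM ATP, compound 15 min preincubation.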

[9] = molecular target: Cytochrome P450 3A4 (Homo sapiens) (UniProt P08684); experiment: qHTS Assay for Inhibitors and Substrates of Cytochrome P450 3A4 (AID 884; active = well fitted curve in the direction sought with a large enough effect; an effect the other way counts as inactive or inconclusive; note: potency is the fitted concentration of half-maximal effect; nearly all actives have a fitted effect of over 50% in size); settings: recombinant CYP3A4, Luciferin-PPXE luminescence; series mostly up to 57.1 µM
Chain of Cytochrome P450 3A4 (Homo sapiens) (P08684 whole entry, looked up): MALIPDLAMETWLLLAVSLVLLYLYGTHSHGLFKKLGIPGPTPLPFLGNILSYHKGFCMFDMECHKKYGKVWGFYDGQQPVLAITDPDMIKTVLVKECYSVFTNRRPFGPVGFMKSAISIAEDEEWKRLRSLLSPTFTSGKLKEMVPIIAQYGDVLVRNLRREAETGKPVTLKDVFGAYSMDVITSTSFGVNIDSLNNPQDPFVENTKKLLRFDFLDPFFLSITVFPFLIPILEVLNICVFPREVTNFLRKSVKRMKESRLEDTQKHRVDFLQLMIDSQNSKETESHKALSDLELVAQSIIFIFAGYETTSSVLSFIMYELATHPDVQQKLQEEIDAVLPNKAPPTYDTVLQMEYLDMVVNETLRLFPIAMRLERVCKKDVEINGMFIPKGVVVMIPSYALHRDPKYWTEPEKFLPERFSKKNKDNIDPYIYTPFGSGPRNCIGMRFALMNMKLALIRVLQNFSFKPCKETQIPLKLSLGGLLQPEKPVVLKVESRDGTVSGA
Outline: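 20 nM human CYP3A4 with 25 uM Luciferin-PPXE (at KM) in 200 mM KPO4, preincubated 10 min with compound; NADPH regeneration started a 60 min RT reaction. Luciferin detected by luminescence, normalized to 57 uM ketoconazole as full inhibition.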

[10] = molecular target: Cytochrome P450 3A4 (Homo sapiens) (UniProt P08684); experiment: qHTS Assay for Activators of Cytochrome P450 3A4 (AID 885; active = well fitted curve in the direction sought with a large enough effect; an effect the other way counts as inactive or inconclusive; note: nearly all actives have a fitted effect of over 65% in size); settings: recombinant CYP3A4, Luciferin-PPXE luminescence, 60 min; series mostly up to 57.1 µM
Outline: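 Signal was normalized against complete inhibition by 57 uM ketoconazole. The reaction used 20nM CYP3A4 with 25uM Luciferin-PPXE, 10-min compound preincubation and a 60-min NADPH-supported step at RT.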

[11] = Primary qHTS for small molecule stabilizers of the endoplasmic reticulum resident proteome: Secreted ER Calcium Modulated Protein (SERCaMP) assay (AID 1508630; active = well fitted curve in the direction sought with a large enough effect; an effect the other way counts as inactive or inconclusive; note: % is set by controls: 0 for no effect and ±100 for the full control effect); settings: SH-SY5Y GLuc-SERCaMP (Gaussia luciferase released on ER calcium loss) secretion, thapsigargin, luminescence; series mostly up to 38.4 µM
Outline: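 GLuc-SERCaMP-expressing SH-SY5Y cells, pretreated 16 h with compound, are challenged with thapsigargin to empty ER calcium stores; after 4 h, coelenterazine is added directly to the medium and luminescence is imaged.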

[12] = molecular target: 3',5'-cyclic-AMP phosphodiesterase 4B (Homo sapiens) (UniProt Q07343); experiment: qHTS Assay for Inhibitors of PDE-IV (AID 607; active = well fitted activation curve with a large enough effect in the main read-out, with a control signal flat, not every such curve was filed as active; note: % of control where 0% means no effect); settings: HEK293 ACTOne CNG channel cells, membrane potential fluorescence; series mostly up to 22.9 µM
Chain of 3',5'-cyclic-AMP phosphodiesterase 4B (Homo sapiens) (Q07343 whole entry, looked up): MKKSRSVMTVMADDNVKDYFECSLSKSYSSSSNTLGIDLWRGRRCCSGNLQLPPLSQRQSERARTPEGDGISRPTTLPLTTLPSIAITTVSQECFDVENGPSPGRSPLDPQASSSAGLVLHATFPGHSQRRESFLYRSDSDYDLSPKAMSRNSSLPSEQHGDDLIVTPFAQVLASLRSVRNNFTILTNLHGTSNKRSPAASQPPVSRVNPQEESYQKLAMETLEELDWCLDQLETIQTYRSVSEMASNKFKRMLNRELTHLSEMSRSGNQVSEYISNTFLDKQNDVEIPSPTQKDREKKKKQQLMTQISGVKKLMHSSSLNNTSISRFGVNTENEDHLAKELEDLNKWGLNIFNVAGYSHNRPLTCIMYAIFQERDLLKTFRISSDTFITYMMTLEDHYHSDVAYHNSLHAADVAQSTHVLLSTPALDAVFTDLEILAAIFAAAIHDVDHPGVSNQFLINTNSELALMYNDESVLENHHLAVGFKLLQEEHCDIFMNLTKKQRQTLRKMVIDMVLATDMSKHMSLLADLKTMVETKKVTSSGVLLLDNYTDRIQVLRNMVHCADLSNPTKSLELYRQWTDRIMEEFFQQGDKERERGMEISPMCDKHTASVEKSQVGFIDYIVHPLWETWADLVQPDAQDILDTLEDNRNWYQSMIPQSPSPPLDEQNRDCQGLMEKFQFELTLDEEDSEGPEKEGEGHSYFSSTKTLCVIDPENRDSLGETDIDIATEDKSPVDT
Outline: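 Cell-based read-out of cAMP via a modified cyclic nucleotide-gated channel and membrane potential dye (535/590 nm) in HEK293 cells expressing PDE4 endogenously. Compounds tested up to 22.9 uM final; 100 uM RO 20-1724 reference.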

[13] = Confirmation and Secondary Assay for Modulators of Hemoglobin Beta Chain Splicing at IVS2 654 locus (AID 910; active = well fitted curve in the direction sought with a large enough effect; an effect the other way counts as inactive or inconclusive;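 note: HeLa cells stably carrying EGFP split by mutant beta-globin IVS2-654 intron; per-well total GFP intensity by laser scanning cytometry after 2-day treatment; % of control where 0% means no effect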); settings: HeLa EGFP-654 splicing reporter, GFP fluorescence, 48 h; series mostly up to 38.3 µM
Outline: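 Readout: per-well total peak green fluorescence (488 nm ex, 500–520 nm em) from objects 5–250 µm, reflecting correct splicing of an EGFP-654 reporter. Compounds were applied for 2 days at 37 °C to overnight-plated HeLa EGFP-654 cells; controls were DMSO and 500 nM IVS2-654 PNA.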

[14] = Confirmation and Secondary Assay for Modulators of Hemoglobin Beta Chain Splicing at IVS2 705 locus (AID 930; active = well fitted curve in the direction sought with a large enough effect; an effect the other way counts as inactive or inconclusive;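 note: HeLa cells stably expressing the EGFP-705 splicing reporter; % of control where 0% means no effect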); settings: HeLa EGFP-705 splicing reporter, GFP fluorescence, 48 h; series mostly up to 38.3 µM
Outline: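 Restored EGFP fluorescence after 2-day compound exposure reports splicing correction in IVS2-705 EGFP reporter HeLa cells; positive control was 500 nM splice-blocking PNA oligo. Signal measured as well total peak GFP intensity (488 nm excitation).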

[15] = molecular target: Ubiquitin carboxyl-terminal hydrolase 1 (Homo sapiens) (UniProt O94782); experiment: Inhibitors of USP1/UAF1: Pilot qHTS (AID 504865; active = well fitted curve in the direction sought with a large enough effect; an effect the other way counts as inactive or inconclusive;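 note: rhodamine fluorescence freed from ubiquitin-rhodamine substrate followed over time; top concentration of the series differs between compounds; % is set by controls: 0 for no effect and ±100 for the full control effect; nearly all actives have a fitted effect of over 35% in size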); settings: purified USP1/UAF1, Ub-rhodamine cleavage fluorescence; series mostly up to 54.9 µM
Chain of Ubiquitin carboxyl-terminal hydrolase 1 (Homo sapiens) (O94782 whole entry, looked up): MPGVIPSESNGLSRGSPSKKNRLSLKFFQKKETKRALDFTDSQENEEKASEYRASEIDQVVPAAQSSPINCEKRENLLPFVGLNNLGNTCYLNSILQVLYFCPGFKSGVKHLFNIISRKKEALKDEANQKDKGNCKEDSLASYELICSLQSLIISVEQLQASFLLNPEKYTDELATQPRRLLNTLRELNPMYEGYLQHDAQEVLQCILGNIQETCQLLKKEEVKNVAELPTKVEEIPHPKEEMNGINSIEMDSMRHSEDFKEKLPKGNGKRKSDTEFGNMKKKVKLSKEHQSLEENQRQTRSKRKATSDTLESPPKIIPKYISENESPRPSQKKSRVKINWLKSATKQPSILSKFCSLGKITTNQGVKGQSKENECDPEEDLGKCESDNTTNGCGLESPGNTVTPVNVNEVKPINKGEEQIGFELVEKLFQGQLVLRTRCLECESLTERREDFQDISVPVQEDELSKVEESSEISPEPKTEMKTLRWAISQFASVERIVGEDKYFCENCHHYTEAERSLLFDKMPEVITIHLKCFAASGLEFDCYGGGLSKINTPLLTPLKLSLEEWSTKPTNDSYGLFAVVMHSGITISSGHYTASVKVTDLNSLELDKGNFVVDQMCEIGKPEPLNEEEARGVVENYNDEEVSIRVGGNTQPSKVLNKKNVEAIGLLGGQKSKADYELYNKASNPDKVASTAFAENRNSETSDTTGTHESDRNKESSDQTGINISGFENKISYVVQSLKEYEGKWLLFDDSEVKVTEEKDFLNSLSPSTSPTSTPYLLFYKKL
Outline: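 USP1/UAF1 complex (1nM) preincubated with compound 15 min at room temperature, then Ub-Rho substrate (150nM final) added. Fluorescence read kinetically at 480/540 nm, 6 reads every 60 seconds. Buffer: 50mM HEPES pH 7.8, 0.5mM EDTA, 0.1 mg/ml BSA, 1mM TCEP, 0.01% Tween-20.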

| Compound | Potency [1] [µM] | activity change, negative = inhibition [2] [%] | Potency [3] | activity change, negative = inhibition [4] [%] | activity, negative = inhibition [5] [%] | Potency [6] [µM] | Potency [7] [µM] | Potency [8] | Potency [9] | Potency [10] | outcome [11] | Potency [12] | Potency [13] | outcome [14] | Potency [15] |
| --- | --- | --- | --- | --- | --- | --- | --- | --- | --- | --- | --- | --- | --- | --- | --- |
| COc1cccc(Cn2c(=O)cnc3cnc(Oc4cccc(Cl)c4)nc32)c1 | > 11.4 | -19.7 | 12.6 µM (active) | -4.32 | -20.6 | > 9.22 | > 46 | inactive | 5.01 µM (active) | inactive | inactive |  |  |  |  |
| FC(F)(F)c1ccccc1-c1cncnc1NCCc1cnc[nH]1 | > 11.4 | -1.69 | 6.31 µM (active) | -20 | -1.23 | > 46 | > 46 | inactive |  |  | inactive | inactive | inactive | inactive |  |
| COc1cccc(Nc2ncc3nc(CCc4ccccc4)c(=O)n(CCC#N)c3n2)c1 | > 11.4 | -11.6 | inactive | -14.1 | -2.69 | > 9.22 | > 46 | inactive |  | inactive | inactive |  |  |  |  |
| Cc1nc2cnc(N(C)C)nc2n(C)c1=O | > 11.4 | -9.37 | 3.98 µM (active) | -9.43 | 0.339 | > 9.22 |  | inactive |  | inactive | inactive | inactive |  |  |  |
| O=C(Nc1ccccc1)N1CCCC2(CCN(C(=O)c3cnccn3)CC2)C1 | > 11.4 | 4.4 | inactive | 15.7 | 2.67 |  | > 46 | inactive |  |  | inactive | inactive |  |  |  |
| CS(=O)(=O)N1CCC2(CCN(Cc3nccs3)CC2)CC1 | > 11.4 | 3.17 | inactive | 9.85 | -5.91 |  | > 46 | inactive |  |  | inactive | inactive |  |  |  |
| Cn1cc(-c2nc3cncnc3n(CCN)c2=O)c2ccccc21 | > 11.4 | 0.818 | 6.31 µM (active) | 3.03 | 0.835 |  | > 46 | inactive |  | inactive | inactive | inactive |  |  | inactive |
